D3 ag: qHTS of D3 Dopamine Receptor Agonist: qHTS | D(3) dopamine receptor (Homo sapiens), P35462 | D3R DiscoveRx beta-arrestin cells, luminescence, 90 min | max activation, % | 410,000 compounds, 0.58% hits; in the data active = max activation above about 30%; also: 0% is about no effect
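Cells at 1500/well, incubated overnight, then treated with pinned compounds (dopamine as control) for 90 min at 37 degrees C. DiscoveRx reagent added for 30 - 60 minutes at room temperature; luminescence read.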
DRD3 antagonist: qHTS of D3 Dopamine Receptor Antagonist: qHTS. D3R cells, DiscoveRx beta-arrestin luminescence, antagonist mode; hits give low values. max response, negative = inhibition, %. 360,000 compounds, 2.5% hits; in the data active = max response below about -50%; inconclusive = no clear call, values can overlap the other calls; also: % is scaled to controls: 0 for no effect and ±100 for the full control effect
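Cells plated overnight at 1500 cells/well, then exposed to library compounds with dopamine controls for 90 minutes at 37 degrees C. DiscoveRx reagent added for 30–60 minutes at room temperature; luminescence read, quantitative HTS format.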
D1 antagonist: Antagonist of Human D 1 Dopamine Receptor: qHTS; AID 504652, 2011; HEK293 TREx D1 cells, calcium flux, dopamine EC80; hits give low values; activity change, negative = inhibition, % at 10 µM; D(1A) dopamine receptor (Homo sapiens), P21728; 360,000 compounds, 3.2% hits; in the data active = activity change below about -30%; also: % is scaled to controls: 0 for no effect and ±100 for the full control effect
Target sequence (P21728 whole entry, looked up): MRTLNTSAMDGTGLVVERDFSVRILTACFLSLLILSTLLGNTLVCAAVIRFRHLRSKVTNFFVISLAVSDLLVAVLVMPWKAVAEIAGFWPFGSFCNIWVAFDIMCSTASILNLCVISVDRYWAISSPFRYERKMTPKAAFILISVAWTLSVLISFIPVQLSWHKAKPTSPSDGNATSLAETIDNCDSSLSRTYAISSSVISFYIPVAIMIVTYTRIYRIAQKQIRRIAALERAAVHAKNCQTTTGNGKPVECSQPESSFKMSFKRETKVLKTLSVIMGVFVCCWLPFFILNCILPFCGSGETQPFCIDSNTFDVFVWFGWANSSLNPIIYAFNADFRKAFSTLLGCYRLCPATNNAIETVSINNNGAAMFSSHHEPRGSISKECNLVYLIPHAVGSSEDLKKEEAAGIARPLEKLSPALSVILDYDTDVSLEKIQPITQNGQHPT
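Allosteric or orthosteric antagonism assessed as attenuation of the calcium response to EC80 dopamine, added 180 s after compound, in induced HEK293 Trex D1 cells loaded with no-wash calcium dye.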
D1 potentiator: Potentiators of Human D1 Dopamine Receptor: qHTS; HEK293 TREx D1 cells, calcium flux, dopamine EC20 potentiation; potentiation, % at 10 µM; D(1A) dopamine receptor (Homo sapiens), P21728; 360,000 compounds, 0.036% hits; AID 504651, 2011; in the data active = potentiation above about 30%; also: 0% is about no effect
D1 agonist: Allosteric Agonists of the Human D1 Dopamine Receptor: qHTS; activation, % at 2 µM; 360,000 compounds, 1% hits; AID 504660, 2011; HEK293 T-REx D1 cells, calcium flux, agonist mode; D(1A) dopamine receptor (Homo sapiens), P21728; in the data active = activation above about 30%; also: 0% is about no effect
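Tetracycline-induced HEK293 TREx D1 cells, force-coupled to calcium signalling, were dye-loaded with a no-wash calcium kit. Compound was pin-added after a 10 s baseline. Fluorescence was read kinetically at 1 cycle/s for 180 s, with calcium rises flagged as agonism.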
BCR signal inh: qHTS Assay to Find Inhibitors of Chronic Active B-Cell Receptor Signaling; ABC-DLBCL IkBa-CBG/CBR reporter, luminescence ratio, 4 h; Potency, µM (highest dose often 46.1 µM), for the others: at the top dose activity change, negative = inhibition, actives largely listed as inhibitors; 340,000 compounds, 0.05% hits; AID 493014, 2011; active = well fitted inhibition curve with a large enough effect in the signal ratio, with a control signal flat, not every such curve was filed as active; inconclusive = small, poorly fitted or top-dose-only effect, or effect the other way, or a change in a side signal; the % refers to the signal ratio;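 also: potency is read from the fitted curve at half-maximal effect; plate controls were basal doxycycline-induced cells for no effect and cells given 10 µM MG132 for full effect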
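Cell line TMD8 (human ABC DLBCL), stably expressing tet-inducible CBG68-IkBa fusion and CBR; IMDM/0.5% FBS; cpd up to 46 uM; dox induction, 4 h, 37C/5% CO2; dual luminescence; green/red ratio; MG132 control.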
The depositor's hits bear a star; ? = inconclusive; / = no result shown; ! = not active in a repeat. Sampled rows, rich in hits. Any-hit rate of the full collection: about 6%.

SMILES	D3 ag	DRD3 antagonist	D1 antagonist	D1 potentiator	D1 agonist	BCR signal inh
Clc1ccccc1N1CCN(Cc2ccc3c(c2)OCO3)CC1	-14	-88*	23	-12	4	3%
ClC1=C(Cl)C2(Cl)C(CBr)CC1(Cl)C2(Cl)Cl (stereo not given)	-12	/	/	/	/	/
COC(=O)N(c1ccccc1)P1(=S)OCCO1	0	-5	2	2	0	-4%
Cc1ccccc1N1CCN(Cc2ccc3c(c2)OCO3)CC1	-17	-76*	-8	-1	4	1%
Fc1ccc(CNCCc2ccc3c(c2)OCO3)cc1	-5	-23	-10	-5	11	3%
Cc1ccc(OCC(=O)N2CCN(Cc3ccc4c(c3)OCO4)CC2)cc1C	-3	0	0	-3	1	-6%
CCCCCCCCCCCCCCCC[N+](C)(C)C	3	14	-24	-6	31*	1%
CCc1ccc(C2=CC(c3c(F)cccc3Cl)n3c(nc4ccccc43)N2)cc1 (stereo not given)	1	/	-8	-1	39*	?
CN1CCCN(C(=O)COc2cccc(C(F)(F)F)c2)CC1	2	-89*	-7	-2	1	0%
CC(NCc1ccc(Cl)cc1)C(O)c1ccccc1 (stereo not given)	-21	-105*	5	0	8	-22%
CCc1ccc(CNCCc2ccc(F)cc2)cc1	-8	-14	-11	-7	62*	-1%
OC[C@@H](O)[C@H]1O[C@@H]2O[C@H](C(Cl)(Cl)Cl)O[C@@H]2[C@H]1O	4	/	/	/	/	/
Cc1ccccc1-n1c(CF)nc2ccc(N)cc2c1=O	11	/	/	/	/	/
CCC1(CC)C(=O)NC(=O)N(C)C1=O	0	/	/	/	/	/
CC1(C)CSC(Nc2ccc(F)c(Cl)c2)=N1	0	0	-5	-4	4	-2%
Cc1cccc(CN2CCN(Cc3ccc(Cl)cc3)CC2)c1	-22	-64*	17	-3	20	?
Oc1ccc(Cl)cc1CN1CCN(Cc2ccccc2)CC1	-3	-66*	-3	-8	3	?
COc1ccc(CN2CCN(c3ccccc3F)CC2)cc1O	9	-70*	-10	-5	2	-6%
COc1cccc(N2C(=O)NC(=O)/C(=C/c3ccc4c5c(cccc35)CC4)C2=O)c1	/	/	6	3	1	?
CCCCCCCCOC(=O)c1ccccc1C(=O)OCCCCCCCC	-8	/	/	/	/	/
O=C(NC(=O)c1c(F)cccc1F)Nc1cc(Cl)c(OC(F)(F)C(F)C(F)(F)F)cc1Cl (stereo not given)	7	/	/	/	/	/
COC1CCC(OC2CC(C3(C)CCC4(CC(O)C(C)C(C(C)/C=C(\C)C(=O)C(C)CC(C)C(=O)O)O4)O3)OC3(OC(C4OC(O)(CO)C(C)CC4C)CC3C)C2C)OC1C (stereo not given)	71*	133	/	/	/	/
CCOC(=O)N(c1ccccc1)P1(=S)OCCO1	3	-52*	-6	1	2	-5%
CN(C)C(=O)Oc1ccc(OCc2nc3ccccc3[nH]2)cc1	-4	-11	-48*	-8	16	0%
O=C1NC(=O)C(=Cc2coc3ccccc3c2=O)C(=O)N1	3	7	-4	-2	2	?
SMILES	D3 ag	DRD3 antagonist	D1 antagonist	D1 potentiator	D1 agonist	BCR signal inh
O=C(Cc1ccccc1)N1CCN(Cc2ccc([N+](=O)[O-])cc2)CC1	-7	1	-14	0	1	0%
COc1cc2c(cc1O)C[C@H]1c3c(cc(O)c(OC)c3-2)CCN1C	-57	3	/	/	/	-16%
Fc1ccccc1N1CCN(Cc2ccc3c(c2)OCO3)CC1	23	?	-19	-14	2	1%
CCCCNC(=O)Nc1nc2ccc(CC)cc2s1	-13	-6	13	2	5	?
CN1C(=O)C(=Cc2sc(=O)n(-c3ccccc3)c2N2CCCCC2)C(=O)N(C)C1=O	1	-9	-3	-4	67*	?
COC(=O)C1=C(c2ccc(-c3ccccc3)c(F)c2)C[C@@H]2CC[C@H]1N2C(=O)NCCO	5	21	-40*	-2	1	0%
CN(C)[C@H](Cc1ccccc1)c1ccccc1	7	/	/	/	/	/
C#CC(C)(O)CC (stereo not given)	-2	/	/	/	/	/
CC1CCCC(C)N1/N=C/c1c[nH]c2ccc(Br)cc12 (stereo not given)	-14	-76*	-6	-9	10	?
COC(=O)C1=C(c2ccc(Cl)c(C(F)(F)F)c2)C[C@@H]2CC[C@H]1N2C(=O)N1CCCC1	-2	-4	-42*	-1	0	0%
O=C1NCN(c2ccccc2)C12CCN(C(c1ccccc1OC(F)(F)F)c1nnnn1Cc1ccccc1)CC2 (stereo not given)	30*	92	/	/	/	/
O=C1NC(=O)C(=C/C=C/c2coc3ccc(Br)cc3c2=O)C(=O)N1	/	/	1	-2	83*	9%
COCCOCCO	-9	/	/	/	/	/
CCN(CC)CCc1c[nH]c2ccccc12	-7	/	/	/	/	/
COc1ccc(C(C)=O)cc1CN1CC=C(c2ccccc2)CC1	-19	-101*	-1	-16	4	-10%
Cc1ccccc1C(=O)NC(C(N)=O)P(=O)(OC(C)C)OC(C)C (stereo not given)	-6	5	-2	-1	3	?
CN[C@H]1C[C@@H](N)[C@H](O)[C@@H](O[C@@H]2O[C@H](CO)[C@H](O)[C@@H]3OC4(O[C@H]23)O[C@H](C(N)CO)[C@H](O)[C@H](O)[C@H]4O)[C@@H]1O (stereo not given in full)	-3	/	/	/	/	/
Cn1ncnc2c(=O)n(C)c(=O)nc1-2	-10	-81*	10	5	7	?
COc1ccccc1N1CCN(CCc2c[nH]c3cc4c(cc23)OCO4)CC1	-27	-79*	/	/	/	/
CC(=O)OC1N=C(c2ccccc2)c2ccccc2NC1=O (stereo not given)	8	-50*	-17	-7	4	3%
Nc1c2c(nc3sc4c(c13)CCCCC4)CCCC2	2	2	-42*	-12	20	?
CCC1(CC)C(=O)NC(=Nc2cccc(C(F)(F)F)c2)NC1=O	23	7	1	-9	31*	0%
CN1CCC(c2c[nH]c3ccc(O)cc23)CC1	-1	?	/	/	/	/
CC1CCCN(c2nc(N(C)c3ccccc3)nc(N)c2[N+](=O)[O-])C1 (stereo not given)	22	17	4	-2	0	?
